Measurements reported in PubChem BioAssay (Tox21).
A number with no mark means an inactive call. Results filed as inconclusive are left out. A call without a number means that no potency is given here. Calls of active or inactive are those of the source. Calls come from the whole dose curve; as a rule, active = well fitted curve in the direction sought with a large enough effect in the repeat runs; inconclusive = weak or mixed curves; inactive = no such curve, though single readings can be large; an effect the other way counts as inactive or inconclusive.

Columns and labels:
[1] = Human pregnane X receptor (PXR) small molecule agonists, qHTS cell viability counter screen (AID 1346977); note: nearly all actives have a fitted effect of over 50% in size; note: potency is the fitted concentration of half-maximal effect
In short: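 PXR-Luc HepG2 cells in medium with 5% charcoal-stripped FBS were pre-incubated 5hr, then exposed to compounds for 24hr at 37C. Viability was read in the same wells by CellTiter-Fluor fluorescence, reagent added after 23hr with a 1hr incubation.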

[2] = Caspase-3/7 induction in CHO-K1 cells by small molecules, qHTS cell viability counter screen (AID 1346979); note: nearly all actives have a fitted effect of over 35% in size; note: potency is the fitted concentration of half-maximal effect
In short: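 Wild-type CHO-K1 cells were seeded at 1,500 per well, rested 5hr at 37 C, then exposed to compounds in DMSO. After 16hr, CellTiter-Fluor reagent was added and fluorescence read 1hr later as the viability measure.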

[3] = Caspase-3/7 induction in CHO-K1 cells by small molecules, qHTS assay (AID 1346980); note: nearly all actives have a fitted effect of over 15% in size; note: potency is the fitted concentration of half-maximal effect
In short: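 Wild-type cells were seeded at 1,500 per well and settled 5 hr at 37 C, 5% CO2, then exposed to DMSO-dissolved compounds for 17 hr. Caspase-Glo 3/7 reagent was added, and luminescence was read after 30min at room temperature.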

[4] = Caspase-3/7 induction in HepG2 cells by small molecules, qHTS cell viability counter screen (AID 1346981); note: nearly all actives have a fitted effect of over 30% in size; note: potency is the fitted concentration of half-maximal effect
In short: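 Steps: seed 2,000 HepG2 cells per well; incubate 5 hr at 37 C; pin-add compounds in DMSO; incubate 16 hr; add CellTiter-Fluor; after 1 hr at 37 C and 5% CO2, read fluorescence.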

[5] = biological target: Nuclear receptor subfamily 1 group I member 2 (Homo sapiens) (UniProt O75469); experiment: Human pregnane X receptor (PXR) small molecule agonists, qHTS assay (AID 1346982); note: nearly all actives have a fitted effect of over 35% in size; note: potency is the fitted concentration of half-maximal effect
In short: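 Agonist mode qHTS: PXR-Luc HepG2 cells plated 5 hr before DMSO-dissolved compounds were pinned in, cultured 24 hr at 37 C, 5% CO2; ONE-Glo luminescence readout.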

[6] = biological target: Cytochrome P450 2D6 (Homo sapiens) (UniProt P10635); experiment: Cytochrome P450 Family 2 Subfamily D Member 6 (CYP2D6) small molecule antagonists: luciferase reporter qHTS assay (AID 1671196); note: nearly all actives have a fitted effect of over 50% in size; note: potency is the fitted concentration of half-maximal effect
In short: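 P450-Glo format: CYP2D6 converts a proluciferin substrate to luciferin in an NADPH-driven reaction lasting 1 h at room temperature. Light output, proportional to CYP2D6 activity, reflects interference by test chemicals.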

[7] = Caspase-3/7 induction in HepG2 cells by small molecules, qHTS assay (AID 1346978); note: nearly all actives have a fitted effect of over 15% in size
In short: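 Wild-type HepG2 cells (2,000/well) were settled 5 h at 37 C, 5% CO2, then exposed to compounds in DMSO for 17 h. Caspase-3/7 activity was read by luminescence 30 min after adding Caspase-Glo 3/7 reagent at room temperature.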

[8] = biological target: Nuclear receptor subfamily 1 group I member 2 (Rattus norvegicus) (UniProt Q9R1A7); experiment: Rat pregnane X receptor (rPXR) activation by small molecules, qHTS assay (AID 1346983); conditions: rPXR luciferase reporter cells, One-Glo luminescence, 24 h; max activation: stronger effect = higher value; note: nearly all actives have a fitted effect of over 20% in size
In short: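 Cell-based rPXR luciferase reporter assay, 2,000 cells per well, rested 5hr at 37 C before compound addition in DMSO, then 24 hr at 37 C. One-Glo reagent was added and luminescence read after 30 min at room temperature.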

[9] = biological target: Nuclear receptor subfamily 1 group I member 2 (Homo sapiens) (UniProt O75469); experiment: Human pregnane X receptor (PXR) activation by small molecules, qHTS assay (AID 1346985); note: nearly all actives have a fitted effect of over 40% in size; note: potency is the fitted concentration of half-maximal effect
In short: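 DPX-2 cells (HepG2 co-transfected with a PXR response element and a CYP3A4-promoter luciferase construct) were seeded at 2,000 per well, rested 5 hr at 37C, then exposed to DMSO-dissolved compounds for 24 hr. Activation was read as luciferase luminescence.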

[10] = biological target: Nuclear receptor subfamily 1 group I member 2 (Homo sapiens) (UniProt O75469); experiment: CYP3A4 induction through human pregnane X receptor (PXR) by small molecules, qHTS assay (AID 1346984); note: nearly all actives have a fitted effect of over 40% in size; note: potency is the fitted concentration of half-maximal effect
In short: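 Steps: seed DPX-2 cells, 5 hr at 37C; pin-transfer compounds; 24 hr at 37C; add Luciferin-IPA (3uM final), 3 hr at 37C; add One-Glo, 30 min RT; read luminescence.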

Cytochrome P450 2D6 (Homo sapiens), sequence (P10635 whole entry, looked up): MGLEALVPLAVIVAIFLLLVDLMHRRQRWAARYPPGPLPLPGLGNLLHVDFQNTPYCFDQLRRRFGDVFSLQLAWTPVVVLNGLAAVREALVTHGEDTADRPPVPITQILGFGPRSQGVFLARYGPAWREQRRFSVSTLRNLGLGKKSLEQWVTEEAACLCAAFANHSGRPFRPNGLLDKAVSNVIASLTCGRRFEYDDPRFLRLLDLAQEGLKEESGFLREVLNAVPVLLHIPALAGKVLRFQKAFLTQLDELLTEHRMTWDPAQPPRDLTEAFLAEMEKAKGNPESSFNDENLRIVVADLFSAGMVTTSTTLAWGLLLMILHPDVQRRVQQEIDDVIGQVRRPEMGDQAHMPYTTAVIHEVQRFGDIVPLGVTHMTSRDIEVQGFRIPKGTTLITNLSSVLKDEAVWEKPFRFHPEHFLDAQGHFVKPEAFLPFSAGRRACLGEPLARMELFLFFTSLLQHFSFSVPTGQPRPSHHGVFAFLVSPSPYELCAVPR
Nuclear receptor subfamily 1 group I member 2 (Homo sapiens), sequence (O75469 whole entry, looked up): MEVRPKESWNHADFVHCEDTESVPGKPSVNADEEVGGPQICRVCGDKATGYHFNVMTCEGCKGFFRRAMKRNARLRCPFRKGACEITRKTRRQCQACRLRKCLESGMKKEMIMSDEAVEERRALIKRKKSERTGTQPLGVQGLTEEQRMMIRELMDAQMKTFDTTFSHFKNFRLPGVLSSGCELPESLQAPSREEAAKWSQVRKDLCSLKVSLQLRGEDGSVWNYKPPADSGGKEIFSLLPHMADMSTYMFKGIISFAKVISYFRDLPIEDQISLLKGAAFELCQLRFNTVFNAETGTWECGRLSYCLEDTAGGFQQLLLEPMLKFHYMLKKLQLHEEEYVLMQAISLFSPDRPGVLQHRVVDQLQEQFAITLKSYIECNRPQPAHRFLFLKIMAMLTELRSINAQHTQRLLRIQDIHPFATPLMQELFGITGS
Nuclear receptor subfamily 1 group I member 2 (Rattus norvegicus), sequence (Q9R1A7 whole entry, looked up): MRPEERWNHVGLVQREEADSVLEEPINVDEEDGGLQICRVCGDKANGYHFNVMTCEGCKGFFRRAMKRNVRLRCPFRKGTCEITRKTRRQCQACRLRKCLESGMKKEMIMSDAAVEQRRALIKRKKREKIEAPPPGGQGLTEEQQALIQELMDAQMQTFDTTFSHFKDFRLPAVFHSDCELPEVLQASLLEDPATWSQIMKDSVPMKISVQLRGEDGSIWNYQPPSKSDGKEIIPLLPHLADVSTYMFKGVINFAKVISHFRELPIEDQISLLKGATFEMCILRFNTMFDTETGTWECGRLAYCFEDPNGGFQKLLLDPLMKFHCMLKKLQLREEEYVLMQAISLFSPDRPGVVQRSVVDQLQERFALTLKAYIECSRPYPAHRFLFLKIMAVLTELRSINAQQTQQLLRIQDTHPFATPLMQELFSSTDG

SMILES | Potency [1] | Potency [2] | Potency [3] | Potency [4] | Potency [5] | Potency [6] | Potency [7] | max activation [8] [%] | Potency [9] | Potency [10]
COc1ccc(S(=O)(=O)N2C(=O)[C@@](c3ccccc3OC)(N3C[C@H](O)C[C@H]3C(=O)N(C)C)c3cc(Cl)ccc32)c(OC)c1 | 54.5 µM (active) | 30.6 µM (active) | 61.1 µM (active) | 30.6 µM (active) | 61.1 µM (active) |  |  |  |  | 
Brc1c2ccccc2cc2ccccc12 | inactive | inactive |  | inactive | 61.8 µM (active) | inactive |  |  |  | 
COC(=O)C1=C(C)NC(COC(N)=O)=C(C(=O)OC(C)C)C1c1cccc(Cl)c1Cl (centres undefined) | inactive | 13.3 µM (active) |  |  |  |  |  |  |  | 
OC(CN1CCC(Cc2ccc(F)cc2)CC1)c1ccc(Cl)cc1 (centres undefined) | 29.8 µM (active) |  | inactive |  | inactive |  | inactive | -1.2 | inactive | 
CCCC(=O)Nc1ccc(O)c(C(C)=O)c1 | inactive |  |  | inactive | inactive | inactive | inactive |  |  | 
CN(C)CCN(Cc1ccccc1)c1ccccn1 |  | inactive | inactive | inactive | 6.68 µM (active) | 0.219 µM (active) | inactive | 2.98 | inactive | inactive
CC(=O)OC[C@H]1O[C@@H](n2ncc(=O)[nH]c2=O)[C@H](OC(C)=O)[C@@H]1OC(C)=O | inactive |  |  | inactive | inactive | 4.36 µM (active) | inactive | -1.15 | inactive | inactive
O=C1C(O)=C(O)C(=O)C(O)=C1O | inactive |  | inactive |  | inactive | inactive | inactive | -2.91 | inactive | inactive
O=C(O)c1ccc(S(=O)(=O)O)cc1C(=O)O | inactive |  |  |  | inactive |  | inactive |  |  | 
C=CC(=O)OCCOCCOC(=O)C=C | 54.7 µM (active) |  |  | 61.4 µM (active) | inactive | inactive | inactive |  |  | 
CCCCCCCCCc1ccc(OCCOCCO)cc1 | 5.74 µM (active) | 18.1 µM (active) | inactive | 20.4 µM (active) | 6.44 µM (active) | 23.6 µM (active) |  | -12.1 | inactive | inactive
CN(C)c1ccc(CCO)cc1 |  |  | inactive | inactive | inactive |  | inactive |  |  | 
CCOC(=O)NCCOc1ccc(Oc2ccccc2)cc1 |  |  | inactive |  | 21.7 µM (active) | 35.6 µM (active) | inactive |  |  | 
CCCCCCCC#N |  | inactive | inactive | inactive |  | inactive |  |  |  | 
CCN(CC)CCOC(=O)C(c1ccccc1)C1CCCCC1 (centres undefined) |  |  | inactive |  | 13.3 µM (active) | 1.1 µM (active) | inactive | 1.58 | 25.1 µM (active) | inactive
CN(C)CCOC(c1ccccc1)c1ccc(Br)cc1 (centres undefined) |  |  | inactive |  | inactive | 1.55 µM (active) | inactive |  |  | 
CCN(CC)CCOC(=O)C(Cc1cccc2ccccc12)CC1CCCO1 (centres undefined) |  | inactive | inactive | inactive |  | 2.75 µM (active) | inactive | 10.4 |  | 
CCCCC |  |  | inactive |  | 53.6 µM (active) |  | inactive | -1.52 | inactive | inactive
c1ccc(C(O[C@H]2CCCN(CCc3ccc4c(c3)OCO4)C2)c2ccccc2)cc1 |  | inactive | inactive |  |  | 2.45 µM (active) | inactive |  |  | 
Clc1ccc(Cn2c(CN3CCCC3)nc3ccccc32)cc1 |  |  | inactive | inactive |  | 1.74 µM (active) | inactive |  |  | 
CN(C)c1ccc(C(c2ccccc2)c2ccc(N(C)C)cc2)cc1 |  |  | inactive |  | 21.7 µM (active) | 31.7 µM (active) | inactive |  |  | 
C#Cc1cccc(Nc2ncnc3cc(OCCOC)c(OCCOC)cc23)c1 |  | 6.68 µM (active) | inactive |  | 7.5 µM (active) | inactive | inactive | -7.82 |  | inactive
NC(=O)C(c1ccccc1)(c1ccccc1)[C@@H]1CCN(CCc2ccc3c(c2)CCO3)C1 |  | inactive |  | inactive |  | 0.389 µM (active) | inactive |  |  | 
CN1CCC(N(Cc2cccs2)c2ccccc2)CC1 |  |  | inactive |  |  | 0.436 µM (active) | inactive |  |  | 

SMILES | Potency [1] | Potency [2] | Potency [3] | Potency [4] | Potency [5] | Potency [6] | Potency [7] | max activation [8] [%] | Potency [9] | Potency [10]
O=C(Nc1ccc(S(=O)(=O)N2CCOCC2)cc1)c1cc(Cl)ccc1NS(=O)(=O)c1ccc(Cl)s1 |  |  |  | inactive | 9.44 µM (active) | inactive | inactive |  |  | 
O=C1[C@H]2CCCC[C@H]2C(=O)N1CCCCN1CCN(c2nsc3ccccc23)CC1 |  |  | inactive | inactive | 5.31 µM (active) |  | inactive | 2.09 | 12.6 µM (active) | 
CC(C)OC(=O)C(C)N(C(=O)c1ccccc1)c1ccc(F)c(Cl)c1 (centres undefined) |  |  | inactive |  | 2.73 µM (active) | inactive | inactive |  |  | 
CN(C)C(=O)NC1(c2ccccc2)CCN(CC[C@@]2(c3ccc(F)c(F)c3)CN(C(=O)c3ccccc3)CCO2)CC1 |  |  | inactive |  | 8.02 µM (active) | 26.2 µM (active) | inactive |  |  | 
O=C(Cl)c1cc(C(=O)Cl)cc(C(=O)Cl)c1 |  |  | inactive | inactive | 54.5 µM (active) |  | inactive |  |  | 
CN1C[C@H]2c3ccccc3Oc3ccc(Cl)cc3[C@@H]2C1 |  | inactive | inactive | inactive | inactive | 0.11 µM (active) | inactive |  |  | 
CN1CCN(C(c2ccccc2)c2ccccc2)CC1 |  |  | inactive |  | inactive | 4.9 µM (active) | inactive | -2.77 | inactive | inactive
Cc1oc(-c2ccccc2)nc1CCOc1cccc2c1ccn2CCC(=O)O |  | 34.4 µM (active) | inactive | 34.4 µM (active) | inactive | inactive | inactive |  |  | 
CC(C)C[C@H]1C(=O)N2CCC[C@H]2[C@]2(O)O[C@](NC(=O)[C@@H]3C=C4c5cccc6[nH]c(Br)c(c56)C[C@H]4N(C)C3)(C(C)C)C(=O)N12 |  |  |  | 16.4 µM (active) |  |  | inactive | 0.513 |  | inactive
O=C(Nc1ccccc1)c1ccccc1O |  |  | inactive |  | 6.86 µM (active) | 35.6 µM (active) | inactive |  |  | 
C#C[C@]1(O)CC[C@H]2[C@@H]3CCc4cc(OC5CCCC5)ccc4[C@H]3CC[C@@]21C |  | 29.8 µM (active) | inactive | inactive |  | inactive | inactive | -3.04 |  | 
C=C1C(=C/C=C2\CCC[C@]3(C)[C@@H]([C@H](C)/C=C/[C@@H](O)C4CC4)CC[C@@H]23)C[C@@H](O)C[C@@H]1O |  | 18.8 µM (active) | inactive |  | 16.8 µM (active) |  | inactive | 5.08 | inactive | inactive
CN(C)CCN(Cc1ccc(Cl)cc1)c1ccccn1 |  |  | inactive | inactive |  | 0.275 µM (active) | inactive |  |  | 
COc1cc(C(=O)OCCCN2CCCN(CCCOC(=O)c3cc(OC)c(OC)c(OC)c3)CC2)cc(OC)c1OC |  | 23.7 µM (active) |  | 26.6 µM (active) | 29.8 µM (active) |  | inactive |  |  | 
CCCCCCOC(=O)NC(=N)c1ccc(NCc2nc3cc(C(=O)N(CCC(=O)OCC)c4ccccn4)ccc3n2C)cc1 |  | 29.8 µM (active) | inactive |  | 11.9 µM (active) |  | inactive |  |  | 
CCCCCCCCCCCCCCCCCCOS(=O)(=O)O |  |  | inactive | inactive |  | inactive | inactive |  |  | 
O=C1OC(CN2CCOCC2)CN1/N=C/c1ccc([N+](=O)[O-])o1 (centres undefined) |  |  | inactive |  | inactive | 38.9 µM (active) | inactive | -7.02 | inactive | inactive
Cc1oc2c(NC(=O)c3c(Cl)cccc3Cl)cccc2c1C(C)(C)O |  | 61.1 µM (active) | inactive |  | 1.09 µM (active) | inactive | inactive |  |  | 
CCc1cc(C2=C(C(=O)O)N(c3ccccc3C(F)(F)F)S(=O)(=O)c3ccccc32)cc2c1OCO2 |  |  | inactive |  | inactive | inactive | inactive |  |  | 
CC(=O)c1ccc2c(c1)N(CCCN(C)C)c1ccccc1S2 |  |  | inactive |  | inactive |  | inactive | -2.15 | inactive | inactive
COc1cc2nc(N(C)CCCNC(=O)C3CCCO3)nc(N)c2cc1OC (centres undefined) |  | 21.1 µM (active) | inactive | inactive |  |  | inactive | -4.32 | inactive | inactive
CCc1c(C(=O)NN2CCCCC2)nn(-c2ccc(Cl)cc2Cl)c1-c1ccc(Br)cc1 |  | 27.3 µM (active) | inactive |  | 48.6 µM (active) | inactive | inactive |  |  | 
OC(C#CCN1CCCC1)(c1ccccc1)c1ccccc1 |  | inactive |  | inactive | 23.7 µM (active) |  | inactive | 1.06 |  | 15.8 µM (active)
